These results are taken from PubChem BioAssay (NCATS).

Test [1] is described as follows: qHTS assay for small molecule agonists of the antioxidant response element (ARE) signaling pathway (AID 651741; active means well fitted activation curve with a large enough effect in the signal ratio; the % refers to the signal ratio; further: potency means the concentration at half of the fitted maximal effect; on activation: % of control where 0% means no effect). Put shortly:
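HepG2 ARE-bla reporter cells, 2,000/well; 5 h settle at 37 C/5% CO2; compound pin transfer (23 nL, DMSO); 16 h at 37 C; LiveBLAzer B/G FRET substrate, 2 h RT; fluorescence intensity read.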
A general note: qHTS replaces the single test concentration by a dilution series.

The nature of test [2]: qHTS assay for small molecule activators of the p53 signaling pathway (AID 651743; active means well fitted activation curve with a large enough effect in the signal ratio, not every such curve was filed as active; the % refers to the signal ratio; further: % of control where 0% means no effect). The settings on record: HCT-116 p53RE-bla, beta-lactamase FRET ratio, 16 h; activation: stronger effect = higher value. In outline:
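Reporter: beta-lactamase driven by p53 response elements, stably integrated in HCT-116 cells. Cells seeded at 4,000/well, 5 h preincubation, compound (DMSO) 16 h at 37 C; B/G FRET substrate 2 h RT; fluorescence intensity read.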

Test [3] can be described thus: qHTS assay for small molecule activators of the nuclear factor-kappa B (NF-kB) signaling pathway (AID 651749; active means well fitted activation curve with a large enough effect in the signal ratio; the % refers to the signal ratio; further: % of control where 0% means no effect). The settings on record: NF-kB-bla ME-180 cells, beta-lactamase FRET ratio, 16 h; stronger effect = higher value. Put shortly:
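NF-kB-bla ME-180 cells, 2,000/well; 23 nL compound or DMSO pinned; 16 hr, 37C/5% CO2; beta-lactamase FRET read-out.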

The nature of test [4]: qHTS assay for small molecule disruptors of the mitochondrial membrane potential - 1 hr assay (AID 651754; calls by dose curve; further: on the % scale 0 is the no-effect control and ±100 the full control effect; nearly all actives have a fitted effect of over 35% in size). Put shortly: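 In this qHTS format, a 1 hr compound treatment of HepG2 cells precedes Mito-MPS staining, and membrane potential is judged from aggregate (red) against monomer (green) fluorescence intensity.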
Test [5] in a line: qHTS assay for small molecule disruptors of the mitochondrial membrane potential - 5 hr assay (AID 651755; calls by dose curve; further: on the % scale 0 is the no-effect control and ±100 the full control effect; nearly all actives have a fitted effect of over 40% in size). In outline: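 Read-out: ratiometric Mito-MPS fluorescence, green monomer (ex 490/em 535) vs red mitochondrial aggregate (ex 540/em 590). HepG2 cells treated 5 hr at 37C before 30 min dye loading.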
Test [6] addresses Tumor necrosis factor (Homo sapiens) (UniProt P01375). The test can be described thus: qHTS assay to identify small molecules that stimulate Tumor Necrosis Factor-alpha (TNF-alpha) secretion (AID 651757; active means well fitted curve in the direction sought with a large enough effect in the signal ratio; the % refers to the signal ratio; further: 0% is about no effect). Put shortly:
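Using 3000 THP-1 cells per well, compounds and controls were applied for 17 hrs at 37 C. Detection followed with two labeled anti-TNF-alpha antibodies (cryptate donor, XL665 acceptor) for 3 hr at room temperature, measured by TR-FRET.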

Test [7] can be described thus: qHTS assay to identify small molecules that stimulate interleukin-8 (IL-8) secretion (AID 651758; active means well fitted activation curve with a large enough effect in the signal ratio; the % refers to the signal ratio; further: 0% is about no effect). In outline:
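Compounds are added to THP-1 cells (2000 per well) and left 16 hrs at 37 C. A labeled anti-IL-8 antibody pair is then added, and IL-8 secretion is measured by time-resolved FRET after 1-3 hrs at room temperature.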

Test [8] in a line: qHTS assay for environmental chemicals that activate the Aryl hydrocarbon Receptor (AhR) signaling pathway (AID 651777). Further: % of control where 0% means no effect; nearly all actives have a fitted effect of over 15% in size. The settings on record: 1A2-DRE human hepatoma cells, luciferase, 24 h; stronger effect = higher value. Put shortly:
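AhR activation is scored as a rise in luciferase from a stable DRE–CYP1A2 promoter construct in human hepatoma cells. Treatment lasts 24 hr at 37 C; detection uses One-Glo after 30 min at room temperature.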

Test [9] addresses Peroxisome proliferator-activated receptor alpha (Homo sapiens) (UniProt Q07869). The test can be described thus: qHTS assay for small molecule agonists of the peroxisome proliferator-activated receptor alpha (PPARalpha) signaling pathway (AID 651778). Further: % of control where 0% means no effect. The settings on record: PathHunter PPARalpha complementation, chemiluminescence, 6 h; max response: stronger effect = higher value. Put shortly: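 Enzyme-fragment complementation assay in which ligand-bound PPARalpha translocates and forms an active enzyme that generates chemiluminescence. Cells were plated overnight, exposed to compound for 6 hr at 37 C, and then given detection reagent for 60 min at room temperature.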

Test [10] addresses Nuclear receptor ROR-gamma (Homo sapiens) (UniProt P51449). Description: qHTS assay for small molecule antagonists of the retinoid-related orphan receptor gamma (ROR-gamma) signaling pathway (AID 651802).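 Further: CHO cells with doxycycline-induced ROR-gamma expression; luciferase reporter luminescence driven by ROR response element; on the % scale 0 is the no-effect control and ±100 the full control effect; nearly all actives have a fitted effect of over 60% in size.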 Put shortly:
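Doxycycline-induced reporter activity in engineered CHO cells (TET-inducible ROR, RORE-LUC) was measured by luminescence after 16hr compound exposure at 37C.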

A short description of test [11]: qHTS assay for small molecule antagonists of the retinoid-related orphan receptor gamma (ROR-gamma) signaling pathway - cell viability counter screen (AID 720652; active means well fitted curve in the direction sought with a large enough effect in the repeat runs; an effect the other way counts as inactive or inconclusive;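 further: CHO reporter cells with doxycycline-induced ROR-gamma expression; compound exposure lasted 16 hr before ATP read; on the % scale 0 is the no-effect control and ±100 the full control effect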). Put shortly:
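ATP-based viability readout in the ROR-gamma reporter CHO cells after 16 hr compound exposure under doxycycline induction.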

Test [12] in a line: qHTS assay for small molecule agonists of the antioxidant response element (ARE) signaling pathway measured by Nrf2-dependant transcriptional activity - cell viability counter screen (AID 720653; active means well fitted curve in the direction sought with a large enough effect in the repeat runs; an effect the other way counts as inactive or inconclusive; further: on the % scale 0 is the no-effect control and ±100 the full control effect). The settings on record: ARE-bla HepG2 viability, CellTiter-Glo ATP luminescence, 16 h; stronger effect = lower value. Put shortly: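 ARE-bla HepG2 cells treated with compounds for 16 h at 37C; this counter screen measures viability as intracellular ATP by CellTiter-Glo luminescence after 30 min at room temperature.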

Test [13] in a line: Cell Proliferation Assay against the TMD8 Cell Line (AID 651645).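 Further: cells exposed to compound for 48 h before reading.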 The settings on record: TMD8 DLBCL cell line proliferation/viability; at 46.1 µM (top of the series) unless noted. In outline: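 TMD8 ABC DLBCL cells, 500 per well in phenol red-free RPMI with 5% FBS, were treated with compound by pin transfer and incubated 48 hours at 37C, 5% CO2. Viability was read by CellTiter-Glo luminescence, normalised to DMSO (100%) and 9.2 uM bortezomib (0%).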

The nature of test [14]: Cell Proliferation Assay against the HBL1 Cell Line (AID 651646).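 Further: cells exposed to compound for 48 h before reading.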 The settings on record: HBL1 DLBCL cells; at 46.1 µM (top of the series) unless noted. In outline: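 HBL1, 500 cells/well, RPMI no phenol red + 5% FBS; cpd pinned, 48 h 37C/5% CO2; CellTiter-Glo, 15 min RT, luminescence. % activity: DMSO = 100%, bortezomib 9.2 uM final = 0%.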
Test [15] can be described thus: Cell Proliferation Assay against the TMD8 Cell Line (Caspase readout at 16 hrs) (AID 651712).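 Further: 0% = DMSO and 100% = 9.2 µM bortezomib caspase activation.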 In outline:
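Caspase-Glo luminescence after 16 h compound exposure of TMD8 cells, 37 °C, 5% CO2. Medium: RPMI without phenol red, 5% FBS. Normalisation: DMSO = 0%, bortezomib 9.2 uM final = 100%.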

Test [16] concerns the target Tyrosine-protein kinase Yes (Homo sapiens) (UniProt P07947). Description: qHTS for small molecule inhibitors of Yes1 kinase: Primary Screen (AID 686947).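 Further: plate controls were DMSO with enzyme for no effect and no-enzyme DMSO wells for full effect; nearly all actives have a fitted effect of over 60% in size.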 In outline:
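In this qHTS format, inhibition is expressed relative to DMSO controls with enzyme (maximum) and without enzyme (minimum). The 60 min room-temperature reaction uses 0.1 mM ATP, with ADP detected by luminescence.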

Test [17] in a line: qHTS for small molecule inhibitors of Yes1 kinase: Counter Assay (AID 686950).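 Further: no kinase present so only ADP-Glo detection of a fixed ADP amount is tested; luminescence from ADP-Glo reporting ADP in a fixed ATP and ADP mixture; 0% = DMSO wells with ATP plus ADP and -100% = ATP-only wells without ADP.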 Put shortly: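 No kinase present; 0.08 mM ATP + 0.02 mM ADP in 50 mM Tris pH 7.5, 10 mM MgCl2, 150 mM NaCl, 1 mM DTT; 20 min compound preincubation, 60 min RT, ADP-Glo luminescence, normalized to ATP/ADP (max) and ATP-only (min).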
In test [18] the target is Arylsulfatase A (Homo sapiens) (UniProt P15289). Description: qHTS screen for enhancers of Arylsulfatase A (ASA1): LOPAC Validation Assay (AID 720538). Further: 0% is about no effect. Put shortly:
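SV40-transformed skin fibroblasts from an MLD patient (ASA-I179S) were treated with compounds for 48h at 37 degree C, then lysed with 0.5mM pNCS final substrate for 14h at room temperature; NaOH stop, fluorescence read (Ex=525 nm; Em=598 nm).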

Test [19] is described as follows: qHTS for compounds that reverse cellular toxicity of Amyloid beta (A-beta) peptide in yeast: LOPAC Validation Assay (AID 720559).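 Further: plate controls were DMSO for no effect and equimolar ferric chloride plus clioquinol rescue for full effect.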 In outline:
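Yeast cells expressing toxic A-beta were combined with pinned compounds in growth medium and incubated 48 hr at 30 C. Growth was read as absorbance at 600 nm and normalized to DMSO and to an equimolar FeCl3/clioquinol positive control.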

The nature of test [20]: qHTS for Activators of Parkin Expression: LOPAC Validation Assay (NLuc Reporter) (AID 720572). In outline:
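NLuc signal, read 10 min after reagent and following a prior FLuc read, is normalized to DMSO (0) and positive controls (100%). Cells: neuronal Parkin-promoter coincidence reporter line; compounds tested 7-point, 24 h, 37 C, 5% CO2.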

SMILES strings stand for the structures. Values joined by “and” are separate entries in the source; they are usually repeats but may differ in a detail not shown here. Equal values may be shown once. Results filed as inconclusive are left out. Active and inactive are the calls of the source. Unless noted, the call rests on the fitted dose curve; in most records, active means well fitted curve in the direction sought with a large enough effect; inconclusive means small, poorly fitted or top-dose-only effect, or another doubt; inactive means no such curve, though single readings can be large; an effect the other way counts as inactive or inconclusive.

Chain of Tumor necrosis factor (Homo sapiens) (P01375 whole entry, looked up): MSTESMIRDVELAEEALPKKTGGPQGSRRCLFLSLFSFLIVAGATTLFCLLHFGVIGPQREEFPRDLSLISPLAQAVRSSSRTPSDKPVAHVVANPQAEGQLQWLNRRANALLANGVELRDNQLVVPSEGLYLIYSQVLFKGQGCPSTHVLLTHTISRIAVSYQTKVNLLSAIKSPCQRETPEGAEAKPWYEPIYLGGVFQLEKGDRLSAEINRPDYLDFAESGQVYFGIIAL
Chain of Peroxisome proliferator-activated receptor alpha (Homo sapiens) (Q07869 whole entry, looked up, the tested form may be a part): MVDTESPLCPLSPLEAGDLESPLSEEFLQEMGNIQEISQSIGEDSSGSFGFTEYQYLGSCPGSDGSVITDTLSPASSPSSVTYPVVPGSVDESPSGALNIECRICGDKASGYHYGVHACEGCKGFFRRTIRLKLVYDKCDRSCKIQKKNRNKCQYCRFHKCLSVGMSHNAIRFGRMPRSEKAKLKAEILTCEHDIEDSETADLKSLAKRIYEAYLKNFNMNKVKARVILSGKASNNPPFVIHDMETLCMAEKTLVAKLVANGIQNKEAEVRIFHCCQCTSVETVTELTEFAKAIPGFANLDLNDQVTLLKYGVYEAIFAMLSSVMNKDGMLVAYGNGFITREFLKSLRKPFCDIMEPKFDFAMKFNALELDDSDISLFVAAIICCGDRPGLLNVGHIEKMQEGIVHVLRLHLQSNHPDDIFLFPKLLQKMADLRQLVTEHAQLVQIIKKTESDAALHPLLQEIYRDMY
Chain of Nuclear receptor ROR-gamma (Homo sapiens) (P51449 whole entry, looked up): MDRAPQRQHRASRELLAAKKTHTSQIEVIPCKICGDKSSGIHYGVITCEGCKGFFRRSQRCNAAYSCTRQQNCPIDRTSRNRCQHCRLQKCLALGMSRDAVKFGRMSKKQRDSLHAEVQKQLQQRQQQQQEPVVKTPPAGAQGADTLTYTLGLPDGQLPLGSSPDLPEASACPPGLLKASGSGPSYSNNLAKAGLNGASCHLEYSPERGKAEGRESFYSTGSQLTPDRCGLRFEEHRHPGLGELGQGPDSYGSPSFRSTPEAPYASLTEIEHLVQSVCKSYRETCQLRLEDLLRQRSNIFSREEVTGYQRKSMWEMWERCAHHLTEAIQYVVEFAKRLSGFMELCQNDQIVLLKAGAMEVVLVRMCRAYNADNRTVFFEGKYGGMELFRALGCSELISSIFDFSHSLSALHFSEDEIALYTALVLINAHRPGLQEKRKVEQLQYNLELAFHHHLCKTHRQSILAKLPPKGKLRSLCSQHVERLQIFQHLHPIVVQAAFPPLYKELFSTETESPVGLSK
Chain of Tyrosine-protein kinase Yes (Homo sapiens) (P07947 whole entry, looked up): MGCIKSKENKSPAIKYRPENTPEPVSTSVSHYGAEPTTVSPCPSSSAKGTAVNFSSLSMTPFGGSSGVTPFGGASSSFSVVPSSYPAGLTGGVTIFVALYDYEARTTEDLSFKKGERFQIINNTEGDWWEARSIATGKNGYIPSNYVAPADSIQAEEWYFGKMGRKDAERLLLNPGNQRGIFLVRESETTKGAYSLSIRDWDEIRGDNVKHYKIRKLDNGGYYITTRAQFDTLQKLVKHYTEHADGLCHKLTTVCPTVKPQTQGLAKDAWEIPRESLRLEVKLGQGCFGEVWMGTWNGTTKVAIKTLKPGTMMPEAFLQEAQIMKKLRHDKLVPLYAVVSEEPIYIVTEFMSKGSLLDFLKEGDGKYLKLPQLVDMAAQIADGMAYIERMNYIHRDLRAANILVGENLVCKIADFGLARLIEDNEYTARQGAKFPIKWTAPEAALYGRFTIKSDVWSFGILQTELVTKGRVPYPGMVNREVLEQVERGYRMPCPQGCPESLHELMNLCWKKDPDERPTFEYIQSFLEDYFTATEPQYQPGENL
Chain of Arylsulfatase A (Homo sapiens) (P15289 whole entry, looked up): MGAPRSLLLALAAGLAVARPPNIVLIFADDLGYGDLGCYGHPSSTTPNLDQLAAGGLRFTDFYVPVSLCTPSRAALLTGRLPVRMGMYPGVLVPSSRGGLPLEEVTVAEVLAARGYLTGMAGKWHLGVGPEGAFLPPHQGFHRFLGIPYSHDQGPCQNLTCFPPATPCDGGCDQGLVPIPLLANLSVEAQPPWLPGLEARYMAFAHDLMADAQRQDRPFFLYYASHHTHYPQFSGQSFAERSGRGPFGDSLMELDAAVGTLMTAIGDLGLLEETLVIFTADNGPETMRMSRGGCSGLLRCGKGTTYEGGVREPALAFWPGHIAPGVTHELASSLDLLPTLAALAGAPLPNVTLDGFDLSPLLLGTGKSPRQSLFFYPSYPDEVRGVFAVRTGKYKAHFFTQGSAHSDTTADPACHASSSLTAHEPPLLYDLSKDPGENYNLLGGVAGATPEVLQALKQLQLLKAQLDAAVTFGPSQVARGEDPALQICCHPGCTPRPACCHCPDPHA

In the case of `CC1=C2[C@@H]([C@H](C)CC[C@H]2/C=C(\C)C(=O)O)[C@H](O)C1`, the Potency entry in test [1] and in [7] was “inactive” each time. Moreover, the activation in [2] was -3.64% (inactive); in test [3] it was -0.741% (inactive); in test [8], 1.08% (inactive). Moreover, the compound was classed as inactive in [4], in [5], in [6], in [10] and in [11]. The max response in test [9] is -2.98% (inactive); in test [12] it was -8.96% (inactive).

Consider `CCCCCCCCCCCCCCCCCCOP(=O)([O-])OC1CC[N+](C)(C)CC1`, for which, in test [13], the viability (% of control) worked out at 102% [at 29.8 µM]. Also, the viability, percent of control in [14] stood at 93.3% [at 29.8 µM]. Further, the Potency result in test [15] and in [16] was “inactive” throughout. Also, the call in [17] was inactive.

For the compound `CNC1CCN(C(Cc2cccc(-c3ccncc3)c2)C(=O)c2sc3c(F)ccc(F)c3c2Cl)CC1` (stereo unspecified), in [13], the viability (% of control) amounted to 0.928%. In test [14], the viability, percent of control came out at 0.927%. In addition, the Potency result in test [16] was “inactive”. Moreover, the call in test [17] was inactive.

`CN1Cc2c(N)cccc2C(c2ccccc2)C1` (stereo unspecified): the result in test [18], in [19] and in test [20] was inactive.

As to `CC(C)=O`, the Potency entry in [1] was “inactive”. Further, the figures for the activation in test [2], in [3] and in [8] were -0.255% (inactive), 2.82% (inactive) and -1.82% (inactive), respectively. The result in test [4], in test [5], in [6], in test [10] and in test [11] was inactive. Moreover, the max response was -7.67% (inactive) in test [9] and -3.47% (inactive) in test [12].

Turning to `CC1(C)C(C=C(Cl)Cl)C1C(=O)OCc1cccc(Oc2ccccc2)c1` (stereo unspecified), the activation in [2] was -1.26% (inactive) [middle of 4 runs]; in test [8], -0.92% (inactive) and -0.145% (inactive) and 0.247% (inactive). The max response in [9] is -0.904% (inactive) [middle of 4 runs]; in test [12], -3.1% (inactive) [middle of 4 runs].

Regarding `CCCCCCCC(=O)O`, the Potency result in test [1] was “inactive”. The activation is -2.15% (inactive) and 0.705% (inactive) in [2]; 0.292% (inactive) and -0.546% (inactive) in test [8]. In addition, the compound was classed as inactive in test [6], in test [10] and in test [11]. Also, the max response in [9] is -0.533% (inactive) and 5% (inactive); in test [12] it was 3.78% (inactive) and 1.59% (inactive).

With `O=C(O)CN(CCN(CC(=O)O)CC(=O)O)CC(=O)O`, the activation in [2] is -1.95% (inactive) and 0.161% (inactive); in [8], 2.06% (inactive) and 1.21% (inactive). The max response is 2.01% (inactive) and 0.29% (inactive) in test [9]; 14.1% (inactive) and -8.31% (inactive) in [12].

Take `CCOc1ccc2c(c1)C(C)=CC(C)(C)N2`: in [1], the Potency was 27.3 µM (active). The activation in [2] is 3.65% (inactive); in [8] it was 3.55% (inactive) and 2.98% (inactive). The result in test [4], in test [5], in test [6], in [10] and in [11] was inactive. The max response in [9] was -4.24% (inactive) and -2.12% (inactive); in [12], -1.53% (inactive) and -25.3% (inactive).
